Sampled rows, rich in hits. Any-hit rate of the full collection: about 5.4%.
RORgamma inh: ROR gamma (mouse) transcription inhibition. Potency, µM (doses to about 53.6 µM), for inactives: at the top dose activity change, negative = inhibition, hits mostly inhibitors. P51450. 5.4% of 310,000 active. AID 2551. Drosophila S2 Gal4-RORgamma UAS-luciferase reporter, 20 h; note: potency is the fitted concentration of half-maximal effect; % is set by controls: 0 for no effect and ±100 for the full control effect; nearly all actives have a fitted effect of over 60% in size
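A Gal4/UAS one-hybrid system in insect cells: metallothionein-promoter Gal4–ROR gamma fusion plus Photinus luciferase reporter. Copper sulfate 700 uM final, 20 hr ambient incubation, luminescent detection after 10 min with reagent.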
Gal4-VP16 FLuc: inhibits Gal4-VP16 luciferase reporter, ROR gamma counter-screen | 3.5% of 310,000 active | Potency, µM (titrated, usually from 53.6 µM), for inactives: top-dose activity, negative = inhibition, actives largely listed as inhibitors | AID 2546 | Drosophila S2 Gal4-VP16 UAS-luciferase, luminescence, 20 h;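 note: Gal4-VP16 expression switched on by copper sulfate through the metallothionein promoter; potency is the fitted concentration of half-maximal effect; % is set by controls: 0 for no effect and ±100 for the full control effect; nearly all actives have a fitted effect of over 50% in size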
CtBP-E1A blk: CtBP/E1A binding inhibition; AlphaScreen GST-E1A/His-CtBP binding, 1536-well; hits give low values; activity change, % (no concentration beside the values); 0.49% of 340,000 active; AID 651724; in the data active = activity change below about -65%; inconclusive = mostly about -30% to -63%; note: % is set by controls: 0 for no effect and ±100 for the full control effect
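Protein mix (5X: 125 nM each GST-E1A, His-CtBP) was incubated with pinned compound 2 h at 37 deg C in dark, in 50 mM Tris pH 8.0 buffer with 300 mM NaCl. Glutathione donor and nickel acceptor beads followed; AlphaScreen signal read after 1 h.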
p53 reactivation: mutant p53 re-activation in reporter cells; H1299 p53-A138V BP100-luciferase reporter, luminescence, 24 h; 0.063% of 320,000 active; Potency, µM (highest dose often 92.2 µM), for the others: at the top dose activity change, positive = activation, hits mostly activators; note: potency is the fitted concentration of half-maximal effect; % of control where 0% means no effect; nearly all actives have a fitted effect of over 45% in size
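p53-null H1299 cells stably carrying temperature-sensitive p53-A138V and a BP100-luciferase reporter were pinned with compounds (4-point, 1:5 series) and held 24 hrs at 37 deg C. Luminescence was read 10 min after detection reagent.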
Six1-Eya2 inh: blocks human Six1 binding to Eya2. 0.56% of 360,000 active. AlphaScreen GST-Six1/His-Eya2 binding, biochemical; hits give low values. activity change, % (no concentration beside the values). Q15475+O00167; in the data active = activity change below about -65%; inconclusive = mostly about -30% to -63%; note: % is set by controls: 0 for no effect and ±100 for the full control effect
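Homogeneous AlphaScreen proximity assay pairing GST-Six1 with His-tagged Eya2 (added as 5X mix: 250 nM and 500 nM) in 50 mM Tris pH 8.0, 300 mM NaCl, 1 mM TCEP. Glutathione donor and nickel acceptor beads; 1 h, 37 °C, dark.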
* marks the source's active call; other numbers are inactive results; ! = a repeat was not active; [ ] = dose if it differs, or a comment. Unless noted, calls come from the whole dose curve; as a rule, active = well fitted curve in the direction sought with a large enough effect; inconclusive = small, poorly fitted or top-dose-only effect, or another doubt; inactive = no such curve, though single readings can be large; an effect the other way counts as inactive or inconclusive.

How did COc1ccc(OC)c(C2=Nn3c(nnc3-c3ccccc3OC)SC2)c1 do in these assays?
RORgamma inh: -35%; Gal4-VP16 FLuc: -7%

How did O=C(N/N=C/c1ccc(N2CCOCC2)cc1)c1ccncc1 do in these assays?
CtBP-E1A blk: 17; p53 reactivation: -7%; Six1-Eya2 inh: -6

What do the screens show for `Cc1ccc(C(=O)NC(=S)NNC(=O)COc2ccc([N+](=O)[O-])cc2)cc1`?
RORgamma inh: 11µM*; Gal4-VP16 FLuc: 11µM*; CtBP-E1A blk: 13; p53 reactivation: 26%; Six1-Eya2 inh: -5

How did Cc1nc2c(=O)n(C)c(=O)n(C)c2nc1Cl do in these assays?
RORgamma inh: inconclusive; Gal4-VP16 FLuc: 7.1µM*; CtBP-E1A blk: 10; p53 reactivation: -24%; Six1-Eya2 inh: -24

Results for Cc1ccc(-c2cn(-c3ccccc3F)c(=S)[nH]2)cc1 ?
RORgamma inh: 1.8µM*; Gal4-VP16 FLuc: 7.1µM*; CtBP-E1A blk: -21; p53 reactivation: 21%; Six1-Eya2 inh: -12

How did O=S(c1ccc2ccccc2c1)c1cnns1 (configuration not stated) do in these assays?
RORgamma inh: 11µM*; Gal4-VP16 FLuc: inconclusive; CtBP-E1A blk: 23; p53 reactivation: -10%; Six1-Eya2 inh: 18

Results for CCOC(=O)c1sc(NC(=O)Nc2ccccc2F)nc1C ?
RORgamma inh: 7.9µM*; Gal4-VP16 FLuc: 8.9µM*; CtBP-E1A blk: 3; p53 reactivation: 23%; Six1-Eya2 inh: 11

What do the screens show for `CC(C)(C)n1nc2c(c1NC(=O)c1cccc(Cl)c1)CS(=O)(=O)C2`?
RORgamma inh: 16%; Gal4-VP16 FLuc: 15%; CtBP-E1A blk: -14; p53 reactivation: -14%; Six1-Eya2 inh: 2

Results for O=C(NC(=S)Nc1ccccc1)c1cccs1 ?
RORgamma inh: 5µM*; Gal4-VP16 FLuc: 8.9µM*; CtBP-E1A blk: -2; p53 reactivation: inconclusive; Six1-Eya2 inh: -8

What do the screens show for `CCCCC(=O)NCCc1c(Cc2ccccc2)[nH]c2ccccc12`?
RORgamma inh: 39%; Gal4-VP16 FLuc: -21%

What do the screens show for `COc1cccc(C(=O)NC(=S)Nc2ccc3c4c(cccc24)CC3)c1`?
RORgamma inh: 3.5µM*; Gal4-VP16 FLuc: 11µM*; CtBP-E1A blk: -9; p53 reactivation: 5%; Six1-Eya2 inh: -7

What do the screens show for `Cc1ccc(C)c(NC(=S)NC(C)C(c2cccs2)N2CCOCC2)c1` (configuration not stated)?
RORgamma inh: 5µM*; Gal4-VP16 FLuc: 11µM*; CtBP-E1A blk: 1; p53 reactivation: -7%; Six1-Eya2 inh: 1

How did C=CCOc1c(Br)cc(CNc2nccs2)cc1OC do in these assays?
RORgamma inh: 13µM*; Gal4-VP16 FLuc: 18µM*; CtBP-E1A blk: -14; p53 reactivation: -8%; Six1-Eya2 inh: -5

Results for Cc1sc2ncn(CC(=O)NCCCC(=O)N3CCC(C(N)=O)CC3)c(=O)c2c1C ?
RORgamma inh: -6%; Gal4-VP16 FLuc: 0%; CtBP-E1A blk: 6; p53 reactivation: -4%; Six1-Eya2 inh: -4

How did O=C(CSc1nnc(NC(=O)c2c(F)cccc2F)s1)Nc1ccc(F)cc1 do in these assays?
RORgamma inh: -40%; Gal4-VP16 FLuc: -7%; p53 reactivation: 8%; Six1-Eya2 inh: -1

What do the screens show for `COc1cc(/C=N/NC(=O)c2cccnc2)ccc1OCC(=O)Nc1c(C)cc(C)cc1C`?
RORgamma inh: -4%; Gal4-VP16 FLuc: -6%; CtBP-E1A blk: -11; p53 reactivation: -11%; Six1-Eya2 inh: -3

What do the screens show for `FC(F)Oc1ccc(NC(=S)N2CCc3ccccc32)cc1`?
RORgamma inh: 8.9µM*; Gal4-VP16 FLuc: -90%; CtBP-E1A blk: -4; p53 reactivation: 22%; Six1-Eya2 inh: -1

How did FC(F)(F)c1ccccc1NC(=S)N/N=C1\CC2CC=CC12 (configuration not stated) do in these assays?
RORgamma inh: 0.5µM*; Gal4-VP16 FLuc: 14µM*; CtBP-E1A blk: -1; p53 reactivation: 6%; Six1-Eya2 inh: -1

How did Cc1cc[n+](C(C)C(=O)c2ccc(-c3ccccc3)cc2)cc1 (configuration not stated) do in these assays?
RORgamma inh: inconclusive; Gal4-VP16 FLuc: 10µM*; CtBP-E1A blk: 0; p53 reactivation: -2%; Six1-Eya2 inh: -5

What do the screens show for `COc1ccc(-c2ccc(SCC(=O)NC3CCCCC3)nn2)cc1OC`?
RORgamma inh: -1%; Gal4-VP16 FLuc: 1%; CtBP-E1A blk: 2; p53 reactivation: 22%; Six1-Eya2 inh: inconclusive

How did COc1ccc(OCc2cc(/C=N\NC(=O)c3ccccc3)ccc2OC)cc1 do in these assays?
RORgamma inh: inconclusive; Gal4-VP16 FLuc: inconclusive; CtBP-E1A blk: -4; p53 reactivation: 13%; Six1-Eya2 inh: -10

What do the screens show for `O=C(N/N=C/c1ccccn1)c1cccc(NC(=O)c2ccccc2Cl)c1`?
RORgamma inh: -21%; Gal4-VP16 FLuc: 4%; CtBP-E1A blk: inconclusive; p53 reactivation: 2%; Six1-Eya2 inh: -22

Results for O=C1C=C(NCc2ccc(Cl)c(Cl)c2)C2(CCCCC2)O1 ?
RORgamma inh: inconclusive; Gal4-VP16 FLuc: 1%; CtBP-E1A blk: 10; p53 reactivation: -10%; Six1-Eya2 inh: 1

Results for CCC(=O)Nc1nc2ccccc2n1CCN(CC)CC ?
RORgamma inh: inconclusive; Gal4-VP16 FLuc: -12%; CtBP-E1A blk: 3; p53 reactivation: -1%; Six1-Eya2 inh: 2

What do the screens show for `CC(=O)OCC(CO)OC(C)=O` (configuration not stated) (tested in a mixture with another compound)?
RORgamma inh: 9%; Gal4-VP16 FLuc: -2%

What do the screens show for `COCCNC(=S)N1CCN(Cc2cccc(OC)c2)CC1`?
RORgamma inh: -16%; Gal4-VP16 FLuc: 3%; CtBP-E1A blk: 6; p53 reactivation: -5%; Six1-Eya2 inh: 5

Results for CS(=O)(=O)c1ccccc1-c1nnc(NC(=O)Cc2ccccc2)o1 ?
RORgamma inh: 11µM*; Gal4-VP16 FLuc: inconclusive; CtBP-E1A blk: -8; p53 reactivation: -4%; Six1-Eya2 inh: inconclusive

Results for Cc1cc(C(=O)NNC(=S)Nc2cccc(C(F)(F)F)c2)nn1C ?
RORgamma inh: 16µM*; Gal4-VP16 FLuc: 11µM*; CtBP-E1A blk: inconclusive; p53 reactivation: -5%; Six1-Eya2 inh: -29

How did O=C(CN1C(=O)C2CC=CCC2C1=O)Nc1ccc(F)cc1F (configuration not stated) do in these assays?
CtBP-E1A blk: -12; p53 reactivation: 1%; Six1-Eya2 inh: 6

Source: PubChem (National Center for Advancing Translational Sciences (NCATS))
